Source: ChEMBL document CHEMBL3988442, “University of Dundee, Small-Polar-MMV Screening Library” (2021)

Each compound was assayed against T1, Arginase-2, mitochondrial (Homo sapiens) (UniProt P78540) (assay: in vitro enzyme assay to detect the production of urea directly proportional to the activity of Arginase II). Conditions: 33.3 µM.
T1 sequence (whole entry): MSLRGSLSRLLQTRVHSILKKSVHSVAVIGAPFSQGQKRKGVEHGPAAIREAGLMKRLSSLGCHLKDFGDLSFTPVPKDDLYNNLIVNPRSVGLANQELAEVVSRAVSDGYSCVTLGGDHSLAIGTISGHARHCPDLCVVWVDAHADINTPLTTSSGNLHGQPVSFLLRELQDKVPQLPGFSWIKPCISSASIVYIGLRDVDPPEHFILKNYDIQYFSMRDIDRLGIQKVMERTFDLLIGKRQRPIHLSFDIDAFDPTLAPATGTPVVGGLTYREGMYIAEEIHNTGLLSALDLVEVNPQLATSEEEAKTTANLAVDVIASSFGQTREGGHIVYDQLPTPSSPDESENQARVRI
Format: functional
Design: scale not given: in the data most compounds retested in dose-response had high values

| SMILES | Percent Effect [%] |
| --- | --- |
| CC(C)NC(=O)Cn1cc(-c2ccccc2)cn1 | 3.23 |
| Cc1nn(C)c(C)c1C1COCCN1C(=O)c1ccccc1 (stereo not given) | 3.2 |
| O=C(N1CCCO1)[C@@]12CCO[C@@H]1CCN(C1CCCCC1)C2 | -50.7 |
| CC(C(=O)NCc1ccc(N2CCNC(=O)C2)cc1)n1cncn1 (stereo not given) | 1.42 |
| Cn1cc(CCNC(=O)NCc2nnc3n2CCC3)cn1 | 2.28 |
| CO[C@H]1CN(Cc2cccc(C#N)c2)[C@@H]2COC[C@H]12 | -48.9 |
| CC(NC(=O)c1nc(=O)[nH][nH]1)c1ccc(OCC2CC2)c(F)c1 (stereo not given) | -3.55 |
| c1ccc(-c2noc(CN3CCC(c4ccn[nH]4)CC3)n2)cc1 | 26.2 |
| Cc1csc(N2CCN(C(=O)CCn3cncn3)CC2)n1 | 4.18 |
| Cc1cc(C2CCCN(C(=O)c3cnn(C)c3)C2)ccn1 (stereo not given) | -0.696 |
| CCN(CC)CCNC(=O)c1cnc(C(C)(C)C)s1 | 2.88 |
| CCC(=O)Nc1nnc(CCOc2cccc(OC)c2)s1 | -4.4 |
| CCCn1[nH]cc/c1=N\C(=O)CN1CCCC1c1c(C)nn(C)c1C (stereo not given) | 6.81 |
| O=C(c1ccnnc1)N1C[C@H](Oc2cccnc2)[C@H]2OCCC[C@H]21 | -0.417 |
| COc1ccc(CN2CCC(O)CC2)c(OC)c1 | -1.91 |
| CS(=O)(=O)Cc1cccc(C(=O)NCC2Cc3ccccc3O2)c1 (stereo not given) | 5.46 |
| O=C(CCc1cccs1)N1CCCCC1Cn1cccn1 (stereo not given) | -1.47 |
| CCOc1ccccc1OC1CCN(C(=O)c2ccc(=O)[nH]n2)CC1 | 2.3 |
| CN(C)CCNC(=O)c1ccc(OC2CCN(S(C)(=O)=O)CC2)c(Cl)c1 | 3.23 |
| N#Cc1ccc(C(=O)N2CCn3c(Cn4cccn4)cnc3C2)cc1 | -57.5 |
